# ALR inh: inhibitors of human ALR sulfhydryl oxidase, primary screen, biochemical, H2O2 detection, HRP-luminol luminescence, single point; purified ALR, DTT oxidation; FAD-linked sulfhydryl oxidase ALR (Homo sapiens), P55789; inhibition, % (no concentration beside the values); 290,000 compounds, 3.8% hits; AID 485317, 2010;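 active = mean replicate inhibition above about 79%, with every replicate also reaching it, limit read from the data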
# PREPL inhibitor: PREPL enzyme inhibitors, primary screen, biochemical, fluorescence polarization; AID 2751, 2010; inhibition, % at 5.96 µM; 320,000 compounds, 0.68% hits; Prolyl endopeptidase-like (Homo sapiens), Q4J6C6; recombinant PREPL, fluorescence polarization activity-based probe; in the data active = inhibition above about 43%;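 also: 0% = enzyme with DMSO and 100% = wells lacking enzyme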
# CHT PAM: CHT positive allosteric modulators, primary screen, cell-based, membrane potential dye, choline EC20. High affinity choline transporter 1 (Homo sapiens), Q9GZV3. CHT-expressing cells; stronger effect = higher value; LV-AA mutant CHT in HEK293 cells. B-score at 10 µM. 310,000 compounds, 0.49% hits. AID 488977, 2010;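 active = initial fluorescence not abnormally high and integrated response B-score, plate-corrected, over 3 SD above library mean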
# Target sequence (Q9GZV3 whole entry, looked up): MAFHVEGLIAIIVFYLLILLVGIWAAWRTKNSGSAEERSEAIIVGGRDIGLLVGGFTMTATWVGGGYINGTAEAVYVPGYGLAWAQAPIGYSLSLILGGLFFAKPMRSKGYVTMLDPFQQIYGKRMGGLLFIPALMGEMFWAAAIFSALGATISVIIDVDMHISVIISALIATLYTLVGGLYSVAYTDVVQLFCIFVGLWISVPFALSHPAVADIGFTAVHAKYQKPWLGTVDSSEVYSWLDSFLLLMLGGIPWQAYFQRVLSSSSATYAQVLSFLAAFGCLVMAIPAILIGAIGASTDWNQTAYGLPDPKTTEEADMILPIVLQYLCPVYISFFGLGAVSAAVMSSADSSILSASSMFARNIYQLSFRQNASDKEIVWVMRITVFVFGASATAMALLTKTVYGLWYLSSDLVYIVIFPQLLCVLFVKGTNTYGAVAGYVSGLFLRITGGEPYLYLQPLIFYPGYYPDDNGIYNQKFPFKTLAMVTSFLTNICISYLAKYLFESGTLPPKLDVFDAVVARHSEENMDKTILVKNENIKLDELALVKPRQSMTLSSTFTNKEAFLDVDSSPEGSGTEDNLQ
# CHT block: inhibitors of human choline transporter CHT; High affinity choline transporter 1 (Homo sapiens), Q9GZV3; CHT-expressing cells, membrane potential dye, choline response; stronger effect = lower value; B-score at 10 µM; 310,000 compounds, 0.86% hits; AID 488975, 2010;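 active = B-score over 3 SD under the library average, and starting fluorescence ratio not unusually high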;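 also: choline stimulus applied at its EC90 after an EC20 pre-addition; B-score computed on integrated fluorescence ratio after choline addition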
# AI-2 QS mod: Vibrio harveyi AI-2 quorum sensing modulators, primary screen, JMH597 strain, luminescence/OD600 ratio | activity change, % at 7.5 µM | Vibrio harveyi JMH597 AI-2 luminescence/OD600 ratio, 9 h; stronger effect = lower value; strain lacks LuxN and CqsS sensors; 0 = neutral-control median | 300,000 compounds, 0.4% hits; in the data active = activity change below about -75%, passing the limit was not always enough;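 also: luminescence divided by OD600 gain over 9 h not by final OD600 alone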
# * hit, by the source's call; i = inactive; ? = inconclusive; nt = not tested or not shown. Compounds with a hit are over-represented: about 5% of the library has one in this group of screens.
SMILES,ALR inh,PREPL inhibitor,CHT PAM,CHT block,AI-2 QS mod
Nc1nnc(-c2cc3ccccc3oc2=O)s1,nt,16,i,i,14
CCOc1ccccc1NC(=O)c1nc(S(=O)(=O)Cc2ccccc2)ncc1Cl,96*,-4,i,i,11
Cc1ccc(/C=N/N2CCN(c3ccccn3)CC2)cc1,-4,7,i,i,-2
Cc1ccc(NC(=O)CSc2nc3ccccc3c(=O)n2CCCN2CCCCC2)cc1Cl,51,0,i,i,23
COC(=O)c1ccc(OC(=O)c2ccncc2)cc1O,5,5,i,i,12
N/C(=N\OC(=O)Cc1ccc([N+](=O)[O-])cc1)c1ccc([N+](=O)[O-])cc1,97*,10,i,i,7
CCOC(=O)c1ccc(N=C2NC(=O)CS2)cc1,98*,-9,i,i,19
COc1cccc(NC(=O)N2CCCC2C(=O)NCc2ccco2)c1 (stereo not given),-4,4,i,i,18
O=C(NCSc1ccccc1)c1ccccc1,-4,9,i,i,19
Cc1csc(Nc2ccccc2)[n+]1C,98*,-7,i,i,8
CCn1nc([N+](=O)[O-])c(C(C#N)c2nc3cc(C(F)(F)F)ccc3s2)c(Cl)c1=O (stereo not given),98*,35,i,i,28
COc1ccccc1-n1cc(C(=O)N2CCCC(CO)(Cc3ccccc3C)C2)cn1 (stereo not given),3,1,i,i,6
Nc1cc([N+](=O)[O-])ccc1Nc1ccccc1,99*,24,i,i,13
Cc1ccccc1NC(=O)CCC(=O)N/N=C/c1cc([N+](=O)[O-])ccc1O,4,6,i,i,-109*
CCCC(=O)O[C@]1(C(=O)COC(C)=O)CC[C@H]2[C@@H]3C[C@H](F)C4=CC(=O)C=C[C@]4(C)[C@@]3(F)[C@@H](O)C[C@@]21C,nt,-2,i,-5*,23
CCCCn1c(SCC(=O)Nc2sc3c(c2C(N)=O)CCC3)nnc1-c1ccccc1,64,12,i,i,0
Cc1cccc2nc(-c3ccco3)c(Nc3ccccc3)n12,nt,-28,i,i,8
COc1cccc(NC(=S)NNC(=O)CCn2cc([N+](=O)[O-])cn2)c1,83*,0,i,i,4
CN(C)c1ccc(CNC(=O)c2ccc(CNc3c(N4CCCCC4)c(=O)c3=O)cc2)cc1,98*,2,i,i,4
COC(C/C=C/C(=O)[C@H](C)OCc1ccccc1)OC,87*,3,i,i,5
CCC(C)(C)C1CCC(NC(=O)N2CCN(c3ccccc3O)CC2)CC1 (stereo not given),nt,3,i,i,16
Cc1occc1C(=O)N/N=C/C1=C(N2CCOCC2)C(=C\c2ccc(Cl)cc2)/CC1,40,8,i,i,16
CC(OC(=O)c1cc(=O)c2ccccc2o1)C(=O)Nc1ccc(N(C)C)cc1 (stereo not given),nt,9,nt,nt,nt
Cc1ccc(-n2c(-c3nn(C)c(C)c3Cl)n[nH]c2=S)cc1,86*,5,i,i,17
Cc1nn(S(=O)(=O)c2ccc(Cl)cc2)c(C)c1Sc1ccc([N+](=O)[O-])cc1,0,4,i,i,37
SMILES,ALR inh,PREPL inhibitor,CHT PAM,CHT block,AI-2 QS mod
Cc1nn(-c2ccccc2)c(C)c1NC(=O)COC(=O)CC(C)c1ccccc1 (stereo not given),-7,7,i,i,0
COCC(=O)N1CCC(Oc2ccc(C(=O)N3C[C@@H]4CCC[C@H]3C4)cc2)CC1,nt,nt,nt,nt,38
CSc1ccc(NC(=O)NCCN2CCc3ccccc3C2)cc1,98*,23,i,i,-7
Cc1ccccc1C(=O)N1CCC(C(=O)Nc2nc3ccc(F)cc3s2)CC1,-4,26,i,i,4
COc1cc(/C=C/C(=O)O)ccc1O,87*,-1,i,i,4
COC(=O)[C@]1(C)N[C@H](CN(C)C(=O)c2ccc(C)cc2)[C@@H]2C(=O)N(Cc3ccccc3)C(=O)[C@@H]21,0,3,nt,nt,nt
Cc1cc(-c2csc(NC(=O)c3ccc(C#N)cc3)n2)c(C)n1Cc1ccccc1,nt,10,i,i,7
Cc1c(C(=O)NNC(=S)Nc2cccc(Cl)c2)nnn1-c1ccccc1,91*,-1,i,i,14
Cc1ccc(Nc2c(-c3ccc(N4CCOCC4)cc3)nc3ncccn23)cc1C,94*,27,i,i,-3
CCCCN(C(=O)c1c(C)noc1C)c1c(N)n(CCC)c(=O)[nH]c1=O,-5,3,nt,nt,nt
COc1cccc(CNCC(=O)Nc2ccc(N3CCOCC3)cc2)c1,99*,14,i,i,8
O=C(c1csc(Nc2cccc3ccccc23)n1)N1CCCC1,-1,30,i,i,16
CCc1ccc(OCC(=O)N/N=C\c2ccco2)c([N+](=O)[O-])c1,96*,7,i,i,21
O=C(/C=C/c1ccc(O)c(O)c1)NC(=O)c1ccccc1O,96*,-1,i,i,24
OC1C=CSc2nc3ccccc3n21 (stereo not given),86*,3,i,i,16
CCOCCCNC(=O)C(c1ccc(C)cc1)N(Cc1cccs1)C(=O)c1ccccc1O (stereo not given),-11,1,i,i,53
CCC(=O)Nc1ccc(NC(=O)c2ccc3c(c2)OCO3)cc1,1,13,i,i,7
Cn1ccnc1SCC(=O)Nc1nc2ccccc2s1,?,-16,i,i,17
O=C(C[C@@H]1C/C=C\C[C@H](Cc2ccc(F)cc2)C(=O)OC[C@@H]2CCCN2C1=O)N[C@H](CO)Cc1ccccc1,-1,34,nt,nt,nt
Nc1ccc(C(O)(C(F)(F)F)C(F)(F)F)cc1,-42,5,i,i,34
COc1cccc(NC(=O)CN(C)C(=O)CSCC(=O)Nc2ccc(C)cc2)c1,99*,3,nt,nt,nt
N#C/C(=C(/O)c1cccs1)c1nc2ccccc2[nH]1,-6,77*,i,i,20
CC(=O)c1ccc(S(=O)(=O)NCC(=O)NC(c2nc3ccccc3[nH]2)C(C)C)cc1 (stereo not given),99*,9,nt,nt,nt
Cc1ccc(NC(=O)CSc2ncc3ccccn23)cc1,99*,3,i,i,5
Cc1ccc(S(=O)(=O)Nc2ccc(O)c3cccnc23)cc1,95*,11,i,i,nt
SMILES,ALR inh,PREPL inhibitor,CHT PAM,CHT block,AI-2 QS mod
CCN(CC)CCNC(=O)CS(=O)Cc1nc(-c2ccc(C)cc2)oc1C (stereo not given),99*,1,i,i,10
Cc1nc(C#N)c(N/N=C/c2cccc(Cl)c2)o1,97*,12,i,i,5
COc1ccc(NC(=O)c2ccc3c(SCC(=O)O)c4c(nc3c2)CCCC4)c(OC)c1,nt,22,i,i,29
Cc1cc(N/N=C/c2cccc(Cl)c2)nc(-n2nc(C)cc2C)n1,-15,1,i,i,21
Cc1cccc(C)c1NC(=O)CNC(=O)c1cccc(S(=O)(=O)NCc2cccs2)c1,nt,13,nt,nt,nt
O=C(CSC1=NS(=O)(=O)c2cc(F)ccc2N1)Nc1cccc(F)c1,97*,-5,i,i,4
CC1(C)OC(=O)C2(Cc3ccccc3N3CCCCC32)C(=O)O1 (stereo not given),99*,1,i,i,20
